H9c2 TAG inh: reduces triacylglycerol accumulation in H9c2 cells | Nile Red lipid (TAG) fluorescence; cells loaded with 200 µM oleic acid | inhibition, % at 12.5 µM | 0.66% of 230,000 active | AID 651582;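 active = pattern-corrected inhibition of lipid staining of at least 50% with the nuclear-stain viability signal not falling by more than 50%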;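 note: 0% = DMSO wells and 100% = triacsin C control wells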
Jurkat NFkB inh: inhibitors of the PMA/ionomycin-induced NF-kB reporter in Jurkat cells; PMA/ionomycin-induced NF-kB luciferase reporter, luminescence; inhibition, % at 4 µM; 0.53% of 330,000 active; AID 435003; in the data active = inhibition above about 50%
H9c2 protect: protects H9c2 cardiomyocytes from peroxide injury | H2O2 injury protection, ATPLite, 2 h | protection from H2O2 cell death, % at 20 µM | 0.63% of 360,000 active | AID 588492;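 active = compounds giving at least 50% protection of heart cells from peroxide-induced death in the single-dose screen, raw or plate-pattern-corrected value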;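 note: 0% = DMSO wells with peroxide and 100% = DMSO wells without peroxide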
Gli-Sufu antag: antagonists of Gli-Sufu signaling | Sufu-KO-LIGHT fibroblasts, Gli luciferase reporter luminescence | inhibition, % at 5 µM | 0.74% of 340,000 active | AID 588413;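 active = inhibition above about 55%, limit read from the data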;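 note: 0% = DMSO-treated cells and 100% = wells with medium but no cells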
697 NFkB inh: lowers PMA/ionomycin-induced NF-kB signal in 697 B cells; 697 B-cell NF-kB luciferase reporter, 16 h; 0.33% of 330,000 active; AID 435022; inhibition, % at 4 µM; in the data active = inhibition above about 35%
NR2F2 inh: NR2F2 (human) inhibition, primary screen | 0.7% of 370,000 active | HEK293T NGFI-A luciferase reporter, luminescence | P24468 | inhibition, % at 8.6 µM;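 active = inhibition above a per-plate cutoff, mean inhibition of test wells between control levels plus 3 SD, cut at about 38% in these data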;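 note: cells cotransfected with COUP-TFII expression vector driving the NGFI-A reporter; 0% = median of COUP-TF2 test wells and 100% = reporter-only cells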
Target sequence (P24468 whole entry, looked up): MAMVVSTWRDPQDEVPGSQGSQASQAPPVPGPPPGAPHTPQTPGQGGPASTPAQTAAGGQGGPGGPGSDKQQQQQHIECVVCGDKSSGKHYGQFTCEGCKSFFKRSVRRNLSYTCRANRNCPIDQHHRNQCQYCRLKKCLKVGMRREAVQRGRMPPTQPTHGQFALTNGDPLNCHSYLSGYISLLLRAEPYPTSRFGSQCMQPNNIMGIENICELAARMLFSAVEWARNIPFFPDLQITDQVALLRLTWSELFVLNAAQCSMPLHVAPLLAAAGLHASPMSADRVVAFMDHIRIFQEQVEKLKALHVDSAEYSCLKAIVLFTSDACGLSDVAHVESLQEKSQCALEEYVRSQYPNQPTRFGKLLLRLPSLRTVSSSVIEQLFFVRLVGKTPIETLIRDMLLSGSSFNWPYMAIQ
Gli antag conf: Gli-SUFU antagonism confirmation, single concentration; Sufu-KO-LIGHT cells, Gli luciferase reporter, luminescence; AID 602428; inhibition, % at 5 µM; 40% of 2,500 active; shares compounds with Gli-Sufu antag;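 active = mean inhibition at 5 µM reaching about 45%, limit read from the data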;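 note: plate controls were DMSO-treated cells for no effect and wells lacking cells for full effect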
Gli cytotox: cytotoxic in Gli-SUFU antagonist counter-screen; shares compounds with Gli-Sufu antag; Sufu-KO-LIGHT cells cytotoxicity, ATP luminescence; cytotoxicity, % at 5 µM; 32% of 2,500 active;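 active = mean cytotoxicity at 5 µM above about 25%, limit read from the data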;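 note: cells exposed to compound overnight for roughly 16 to 18 hours; plate controls were DMSO wells with cells for no effect and medium without cells for full effect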
Wnt3a counter: inhibits Wnt3a reporter, counter-screen for Gli-SUFU antagonists | shares compounds with Gli-Sufu antag | Wnt-LIGHT cells, Wnt3a-driven luciferase reporter, luminescence | inhibition, % at 6.25 µM | 20% of 2,500 active | AID 651995;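 active = mean inhibition above about 25%, limit read from the data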
Active calls of the source: *. Sampled rows, rich in hits. Any-hit rate of the full collection: about 2.6%.

For COC(=O)[C@]12C[C@H](CC(=O)NCCCN3CCCC3=O)C(=O)N(CCc3ccc(OC)c(OC)c3)C1=C[C@H](C(C)(C)C)O[C@@H]2C the results were NR2F2 inh -4.
For O=c1[nH]c(C2CCCN(S(=O)(=O)c3ccccc3)C2)nc2c1nnn2Cc1ccccc1 (stereo not drawn) the results were Jurkat NFkB inh 2, H9c2 protect 3, Gli-Sufu antag 4, 697 NFkB inh 6 and NR2F2 inh 9.
Screening COc1ccc(CC(=O)NNC(=O)CCC(=O)Nc2cc(C)ccc2C)cc1 returned H9c2 TAG inh -17, Jurkat NFkB inh -6, H9c2 protect 1, Gli-Sufu antag 82*, 697 NFkB inh 16, NR2F2 inh 6, Gli antag conf 11, Gli cytotox 15 and Wnt3a counter -1.
O=C(c1ccc(S(=O)(=O)N2CCCC2)cc1)N1CCCCC1 was read as H9c2 TAG inh 4, Jurkat NFkB inh 5, H9c2 protect -1, Gli-Sufu antag -11, 697 NFkB inh -9 and NR2F2 inh -4.
`COc1cnn(-c2cccc(C)c2)c(=O)c1Cl` gave H9c2 TAG inh -5, Jurkat NFkB inh -2, H9c2 protect -2, Gli-Sufu antag 51, 697 NFkB inh 13, NR2F2 inh 11, Gli antag conf 23, Gli cytotox 3 and Wnt3a counter -32.
O=C(CNC(=O)c1nc[nH]c1C(=O)N1CCNCC1)OCc1ccccc1 was read as H9c2 TAG inh 2, Jurkat NFkB inh -3, H9c2 protect 14, Gli-Sufu antag -1, 697 NFkB inh 13 and NR2F2 inh 10.
Screening S=C(Nc1ccccc1)N1CCC(Cc2ccccc2)CC1 returned Jurkat NFkB inh 20, H9c2 protect -9, Gli-Sufu antag 53, 697 NFkB inh -6, NR2F2 inh 2, Gli antag conf 66*, Gli cytotox 27* and Wnt3a counter 22.
COC(=O)c1ccc(-c2ccc(OC)c([C@H]3[C@H]4C=CC[C@@H](C)[C@@H]4C(=O)N3Cc3ccccc3)c2)cc1 was read as H9c2 TAG inh -25, Jurkat NFkB inh -23, H9c2 protect -8, Gli-Sufu antag 54, 697 NFkB inh 31, NR2F2 inh 11, Gli antag conf 50*, Gli cytotox 38* and Wnt3a counter -2.
Screening CCc1cccc2c(C(=O)COC(=O)C3=NNC(=O)CC3)c[nH]c12 returned Jurkat NFkB inh 16, H9c2 protect 1, Gli-Sufu antag 6, 697 NFkB inh 18 and NR2F2 inh 4.
For CCCCc1c(-c2ccccc2OC)ncn1Cc1cc(F)ccc1F the results were NR2F2 inh -3.
Screening CC(C)(C)c1ccc(-n2ncc3c2CCCC3NC(=O)c2ccncc2)cc1 (stereo not drawn) returned H9c2 TAG inh 4, Jurkat NFkB inh 32, H9c2 protect -17, Gli-Sufu antag 51, 697 NFkB inh -19, NR2F2 inh 8, Gli antag conf 28, Gli cytotox 20 and Wnt3a counter -68.
CCN1CCN(CC(=O)c2c(C)n(C)c3ccc(OC)cc23)CC1 was read as H9c2 TAG inh 23, Jurkat NFkB inh -8, H9c2 protect 12, Gli-Sufu antag 62*, 697 NFkB inh -7, NR2F2 inh 6, Gli antag conf 11, Gli cytotox 10 and Wnt3a counter -7.
For Cc1ccc(NC(=O)Nc2cccc(F)c2)nc1 the results were Jurkat NFkB inh -96, H9c2 protect -4, Gli-Sufu antag -50, 697 NFkB inh -99 and NR2F2 inh -50.
`COc1cccc2sc(=NC(=O)CS(=O)(=O)c3ccccc3)n(C)c12` gave H9c2 TAG inh -6, H9c2 protect -9 and NR2F2 inh -1.
CNc1ccccc(-c2ccc3ccccc3n2)c1=O was read as Jurkat NFkB inh -7, H9c2 protect 2, Gli-Sufu antag 54, 697 NFkB inh -62, NR2F2 inh -19, Gli antag conf -76, Gli cytotox 19 and Wnt3a counter -32.
`Cc1ccc(NC(=O)Cn2nc(-c3ccccc3Cl)ccc2=O)c(Br)c1` gave H9c2 TAG inh -42, Jurkat NFkB inh 2, H9c2 protect 4, Gli-Sufu antag 57*, 697 NFkB inh -7, NR2F2 inh -5, Gli antag conf 14, Gli cytotox 20 and Wnt3a counter -7.
`COc1cc(OC)cc(C(=O)NCCN2C(=O)C3C4C=CC(C4)C3C2=O)c1` (stereo not drawn) gave NR2F2 inh 2.
`COc1ccc(-n2c(-c3ccc(Br)cc3)c[n+]3c2SC(C)C3)cc1` (stereo not drawn) gave H9c2 TAG inh -1, Jurkat NFkB inh -1, H9c2 protect -18, Gli-Sufu antag 76*, 697 NFkB inh 27, NR2F2 inh 13, Gli antag conf 85*, Gli cytotox 42* and Wnt3a counter -21.
`Cc1cc(C)c(NC(=O)CC(=O)c2ccccc2)c(Cl)c1` gave Jurkat NFkB inh 5, H9c2 protect 3, Gli-Sufu antag -23, 697 NFkB inh -32 and NR2F2 inh -16.
`O=C(NC1CC1c1ccccc1)N1CCC(c2nc3ccc(Cl)cc3[nH]2)CC1` (stereo not drawn) gave NR2F2 inh 3.
Screening CC(C)C[C@H]1COc2cccc(F)c2S(=O)(=O)N1Cc1cn(CCC2OCCO2)nn1 returned NR2F2 inh 8.
For Cc1cccn2cc(-c3c[nH]c4ccccc34)nc12 the results were H9c2 TAG inh 23, Jurkat NFkB inh -13, H9c2 protect 8, Gli-Sufu antag 2, 697 NFkB inh 5 and NR2F2 inh -22.
Screening Cn1ccc(C(=O)N/N=C/c2c[nH]c3ccccc23)n1 returned Jurkat NFkB inh -19, H9c2 protect -10, Gli-Sufu antag 97*, 697 NFkB inh 2, NR2F2 inh -4, Gli antag conf 6, Gli cytotox 20 and Wnt3a counter -50.
CCn1c2ccccc2c2cc(NC(=O)COC(=O)c3ccc(F)cc3Cl)ccc21 was read as NR2F2 inh 1.
For COc1ccc(-n2c(-c3ccc(Br)cc3)c[n+]3c2CCCCC3)cc1 the results were Jurkat NFkB inh 26, H9c2 protect -20, Gli-Sufu antag 88*, 697 NFkB inh -36, NR2F2 inh 26, Gli antag conf 86*, Gli cytotox 41* and Wnt3a counter 23.
Screening COC(=O)C1CN(C2CCCC2)CCS(=O)(=O)N1Cc1cn(Cc2ccc(F)cc2)nn1 (stereo not drawn) returned NR2F2 inh 5.
O=C(NCc1ccccc1)C1CC2CCCC(C1)C2=O (stereo not drawn) was read as Jurkat NFkB inh 6, H9c2 protect 3, Gli-Sufu antag 94*, 697 NFkB inh 10, NR2F2 inh 0, Gli antag conf 14, Gli cytotox 18 and Wnt3a counter -12.
